Our source for the growth inhibition values is PubChem BioAssay (NCI).

A short description of assay [1]: NCI Yeast Anticancer Drug Screen. Data for the rad50 strain (AID 155).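 Further: 0% = growth of vehicle-only cultures of the same strain.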 As to conditions: S. cerevisiae rad50 strain growth inhibition; at 50.0 µM; hits give high values. The essentials:
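Yeast carrying a defined DNA repair defect were exposed to test compounds, and growth was compared with vehicle-treated controls to give percent inhibition.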

Assay [2] in a line: NCI Yeast Anticancer Drug Screen. Data for the mec2-1 strain (AID 157). The note with it: S. cerevisiae mec2-1 strain, at 50.0 µM, hits give high values. The method in brief:
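Yeast mec2-1 mutant treated with compound. Readout: growth inhibition vs vehicle controls.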

Assay [3] in a line: NCI Yeast Anticancer Drug Screen. Data for the sgs1 mgt1 strain (AID 161).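 Further: 0% = growth of cultures given vehicle only.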 The note with it: S. cerevisiae sgs1 mgt1 strain, at 50.0 µM, hits give high values. The essentials:
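Read-out: growth inhibition vs vehicle controls. Cells: mutant yeast strain deficient in DNA damage repair.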

Assay [4] is described as follows: NCI Yeast Anticancer Drug Screen. Data for the cln2 rad14 strain (AID 165).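 Further: 0% = growth equal to vehicle treated cultures.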 As to conditions: S. cerevisiae cln2 rad14 strain, at 50.0 µM, hits give high values. The essentials: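 cln2 rad14 yeast strain; compound exposure; growth inhibition read vs vehicle controls.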
The nature of assay [5]: NCI Yeast Anticancer Drug Screen. Data for the bub3 strain (AID 167). As to conditions: S. cerevisiae bub3 mutant strain, at 50.0 µM, hits give high values. The essentials: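 Compounds were applied to a genetically altered yeast strain carrying a cell-cycle control defect. Growth inhibition was scored against vehicle-treated controls.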
Assay [6] is described as follows: NCI Yeast Anticancer Drug Screen. Data for the mlh1 rad18 strain (AID 175). As to conditions: S. cerevisiae mlh1 rad18 strain growth inhibition; at 50.0 µM; hits give high values. The essentials: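 Yeast w/ defined DNA-repair lesions; compound exposure; growth vs vehicle controls → % inhibition.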

The panel holds about 79,000 compounds, 15% with a hit somewhere; the sample as a whole holds those more often. Values without a mark were called inactive. Activity calls are given as the source filed them. No stated cut-off is given here; in the data, active means growth inhibition above about 70%; inactive means the rest.

On to `CCCC(O)(c1ccccc1)c1ccccc1`, for which the growth inhibition in assay [1] is 5.4%; in assay [2], 2.95%; in assay [3], -2.95%; in assay [4] it was -6.4%; in assay [5], -4.5%; in assay [6], 4.5%.

With `ONC1=Nc2ccccc2C(=S)N2CSCC12` (stereo unspecified), the growth inhibition in assay [1] was -21%; in assay [2], -13.4%; in assay [3] it was -26.4%; in assay [4], -19.6%; in assay [5] it was -21.6%; in assay [6] it was 15.9%.

As for `CC1=CC(=C2C=CC(=O)C=C2)C=C(C)N1C`, the growth inhibition in assay [1] was 5.6%; in assay [2], -5.55%; in assay [3], -8.05%; in assay [4], -4.5%; in assay [5], 2.4%; in assay [6], -3.65%.

As for `O=S(=O)(Cc1cccs1)c1ncc(Br)cn1`, the growth inhibition in assay [1] is 9.25%; in assay [2], 10.1%; in assay [3], 7.9%; in assay [4], 7.5%; in assay [5], 11.8%; in assay [6], 7.8%.

For the compound `O=C(CC(c1ccccc1)C1CCCN(c2ccccc2)S1(=O)=O)c1ccccc1` (stereo unspecified), the growth inhibition is 26.6% in assay [1]; 1.2% in assay [2]; 11.1% in assay [3]; 16.9% in assay [4]; -3.05% in assay [5]; 23.1% in assay [6].

Consider `NC(Cc1cccc([N+](=O)[O-])c1)C(=O)O` (stereo unspecified), for which the growth inhibition in assay [1] was -57.8%; in assay [2], -29.5%; in assay [3], -35.2%; in assay [4], -48.3%; in assay [5], 13.3%; in assay [6], -3.8%.

On to `COc1ccc(-c2cc(=O)c3cc(O)ccc3o2)c(OC)c1OC`, for which the growth inhibition in assay [1] is 8%; in assay [2], 16%; in assay [3], 11.4%; in assay [4], -6.95%; in assay [5] it was -6.5%; in assay [6], -10.8%.

`COC(=O)c1ccccc1NC(=O)Nc1ccc(SC)cc1`: the growth inhibition in assay [1] is -2%; in assay [2], 24.4%; in assay [3], 19.6%; in assay [4] it was -8.65%; in assay [5], 31.2%; in assay [6] it was 14.3%.

In the case of `CN(C)c1nnnn1-c1c(N)n(C)c(=O)n(C)c1=O`, the growth inhibition in assay [1] is -30.1%; in assay [2] it was -23.2%; in assay [3], 0%; in assay [4], 6.4%; in assay [5], -26.8%; in assay [6], -27.1%.

Turning to `C/C(=N/Nc1ccc([N+](=O)[O-])cc1[N+](=O)[O-])C(CC(C(=O)Nc1ccccc1C)/C(C)=N\Nc1ccc([N+](=O)[O-])cc1[N+](=O)[O-])C(=O)Nc1ccccc1C` (stereo unspecified), the growth inhibition is 18.4% in assay [1]; 25.9% in assay [2]; 4.9% in assay [3]; 10.3% in assay [4]; 8.75% in assay [5]; 43.6% in assay [6].

Regarding `CC1(C)OC2C(CNS(C)(=O)=O)OC(n3cnc4c(N)ncnc43)C2O1` (stereo unspecified), the growth inhibition is -3.05% in assay [1]; -4.55% in assay [2]; -12.1% in assay [3]; -4.75% in assay [4]; 7.45% in assay [5]; -13.2% in assay [6].

Consider `COC1OC2COC(c3ccccc3)OC2C(OS(=O)(=O)c2ccc(Br)cc2)C1OS(=O)(=O)c1ccc(Br)cc1` (stereo unspecified), for which the growth inhibition is -10.5% in assay [1]; 13.7% in assay [2]; -1.3% in assay [3]; -14.7% in assay [4]; -11.8% in assay [5]; 21.6% in assay [6].

In the case of `O=C1NC2Cc3ccccc3C(C2)O1` (stereo unspecified), the growth inhibition in assay [1] is 2.8%; in assay [2], -0.9%; in assay [3], 1.85%; in assay [4] it was -1.95%; in assay [5], 15.9%; in assay [6], 11.8%.

Take `O=P(c1ccccc1)(c1ccccc1)C(O)c1cccs1` (stereo unspecified): the growth inhibition in assay [1] was 12.8%; in assay [2] it was 2%; in assay [3], 17.6%; in assay [4] it was 15.5%; in assay [5], 24.9%; in assay [6], 18.8%.

On to `CCOc1ccccc1NC(=O)CC(=O)N1N=C(C)C(N=Nc2ccccc2C(=O)O)C1=O` (stereo unspecified), for which the growth inhibition in assay [1] is 18.1%; in assay [2], 3.5%; in assay [3], 1.6%; in assay [4], -2.3%; in assay [5] it was -3.35%; in assay [6], 17.6%.

On to `CCCCCCCCCCCn1cnc2c(=S)nc[nH]c21`, for which the growth inhibition in assay [1] is 0.25%; in assay [2], 5.3%; in assay [3], -17.1%; in assay [4], 20.7%; in assay [5], -21.2%; in assay [6], -21.2%.

`C=CCCCCCCCCC(=O)NCc1ccncc1`: the growth inhibition in assay [1] is 56.2%; in assay [2] it was 29.2%; in assay [3], 59.5%; in assay [4] it was 50.4%; in assay [5] it was 41.7%; in assay [6], 86.7% (active).

In the case of `Cc1c(-c2coc(-c3ccc(Cl)cc3)n2)c(=O)n(-c2ccccc2)n1C`, the growth inhibition in assay [1] is -7.85%; in assay [2], -43.2%; in assay [3], -22.1%; in assay [4], -9.9%; in assay [5], 7.4%; in assay [6] it was -6.6%.

On to `COC(=O)C1CSC(C)(C)N1` (stereo unspecified), for which the growth inhibition is 10.6% in assay [1]; -8.55% in assay [2]; -1.5% in assay [3]; -0.95% in assay [4]; -7.35% in assay [5]; 4.35% in assay [6].

Consider `CC1=C(C)CP(=O)(c2ccccc2)C1`, for which the growth inhibition was 16.6% in assay [1]; -5.2% in assay [2]; -0.7% in assay [3]; -8.65% in assay [4]; -3.9% in assay [5]; -35.4% in assay [6].

`O=C1CSC(=S)N1c1cccc(F)c1`: the growth inhibition is 32.1% in assay [1]; -10.6% in assay [2]; 2.1% in assay [3]; -27.2% in assay [4]; -18.1% in assay [5]; 3.65% in assay [6].
